# Measurements taken from PubChem BioAssay.
# Active and inactive are the calls of the source. Cut-off read from the data, not from the text of the source, unless noted: active = inhibition above about 80%; inactive = the rest.
# Columns and labels:
# [1] = LFS_MB_P medulloblastoma growth inhibition, cell-based, chromothripsis tumors, cisplatin or BGB combos (AID 1671449); details: LFS_MB_P medulloblastoma cells;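 note: cells exposed for 96 hours; 0% = vehicle DMSO and 100% = killing by high DMSO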
# [2] = HDN33 neuroblastoma growth inhibition, cell-based, chromothripsis tumors, cisplatin or BGB combos (AID 1671450); details: HDN33 neuroblastoma cells, stronger effect = higher value;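 note: cells exposed to compound for four days; 0% = vehicle DMSO and 100% = cell killing by high DMSO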
# [3] = ICB984 medulloblastoma cell growth inhibition, synergistic combos for chromothripsis tumors, cisplatin or BGB combos (AID 1671451; call rule not given here;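 note: cells exposed for 96 hours before readout; 0% = vehicle DMSO and 100% = killing by high DMSO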); details: ICB984 medulloblastoma cells, drug combinations, stronger effect = higher value
# [4] = LFS_MB_1R medulloblastoma cell growth inhibition, synergistic combos for chromothripsis tumors, cisplatin or BGB combos (AID 1671452); details: LFS_MB_1R medulloblastoma cells, stronger effect = higher value;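 note: cells exposed for 96 hours before readout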
# [5] = HTB85 osteosarcoma cell growth inhibition, synergistic combos for chromothripsis tumors, BGB or cisplatin IC20 combos (AID 1671453); details: HTB85 osteosarcoma cells, drug combinations, stronger effect = higher value;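 note: cells exposed for 96 hours before readout; 0% = vehicle DMSO and 100% = high DMSO killing control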
# [6] = CRL2098 osteosarcoma cell growth inhibition, synergistic combos for chromothripsis tumors, BGB or cisplatin IC20 combos (AID 1671454); details: CRL2098 osteosarcoma cells, drug combinations, stronger effect = higher value;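 note: cells exposed for 96 h before readout; 0% = vehicle DMSO and 100% = killing by high DMSO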
# [7] = HD-MB03 medulloblastoma cell growth inhibition, synergistic combos for chromothripsis tumors, BGB or cisplatin IC20 combos (AID 1671455; in the data active = inhibition above about 83%;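 note: 0% = vehicle DMSO and 100% = high DMSO as cytotoxic control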); details: HD-MB03 medulloblastoma cells, stronger effect = higher value
# [8] = UWB1.289 ovarian carcinoma cell growth inhibition, synergistic combos for chromothripsis tumors, BGB or cisplatin combos (AID 1671456); details: UWB1.289 ovarian carcinoma cells, stronger effect = higher value;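 note: cells exposed to compound for four days; 0% = vehicle DMSO and 100% = killing by high DMSO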
# [9] = LFS_MB_2R medulloblastoma cell growth inhibition, synergistic combos for chromothripsis tumors, cisplatin combos (AID 1671457); details: LFS_MB_2R medulloblastoma cells, stronger effect = higher value;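 note: cells exposed to compound for four days before readout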
# [10] = MDA-MB-436 breast carcinoma cell growth inhibition, synergistic combos for chromothripsis tumors, BGB or cisplatin combos (AID 1671458; call rule not given here;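 note: cells exposed for 96 hours; 0% = vehicle DMSO and 100% = killing by high DMSO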); details: MDA-MB-436 breast carcinoma growth inhibition, drug combinations, stronger effect = higher value
# [11] = UWB1.289_BRCA1 ovarian cancer growth, cell-based, BGB or cisplatin combinations (AID 1671459); details: UWB1.289 BRCA1 ovarian carcinoma, drug combinations, stronger effect = higher value
# [12] = human astrocyte viability loss, single and combined drugs, cytotoxicity control for chromothriptic childhood tumor combination screen, cell-based, BGB or cisplatin IC20 combos (AID 1671460); details: Human astrocytes, drug combinations, stronger effect = higher value;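 note: cells exposed to compounds for 96 hours before viability readout; 0% = vehicle and 100% = killing control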
# [13] = growth inhibition of BT084 medulloblastoma cells, cell-based, ICGC_MB145, cisplatin and BGB IC40 combos (AID 1671461); details: drug combinations, stronger effect = higher value;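 note: cells exposed to drugs for 96 hours; 0% = vehicle DMSO and 100% = high DMSO full killing control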
# [14] = growth inhibition of RCMB18 medulloblastoma cells, cell-based, cisplatin and BGB IC40 combos (AID 1671462); details: stronger effect = higher value;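 note: cells exposed to compound for four days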
# [15] = growth inhibition of CRL1545 osteosarcoma cells, cell-based, cisplatin and BGB IC20 combos (AID 1671464); details: stronger effect = higher value;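 note: cells exposed to compound for 96 hours before readout; 0% = vehicle DMSO and 100% = high DMSO killing control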
# [16] = at 0.5 µM, stronger effect = higher value
# [17] = measured here: combination with BGB IC20, at 0.005 µM
# [18] = measured here: combination with BGB IC40, at 0.005 µM
# [19] = measured here: combination with BGB IC40, at 0.05 µM
# [20] = measured here: combination with cisplatin, at 0.5 µM, stronger effect = higher value
# [21] = measured here: combination with cisplatin, at 5 µM, stronger effect = higher value
# [22] = measured here: with BGB IC20 combination, at 0.5 µM
# [23] = measured here: with cisplatin IC20 combination, at 0.5 µM
# [24] = measured here: 5 uM single agent, at 5 µM
# [25] = measured here: combination with cisplatin, at 0.5 µM
# [26] = measured here: combination with cisplatin, at 5 µM
# [27] = measured here: with BGB IC20, at 0.5 µM
# [28] = measured here: with BGB IC20, at 5 µM
# [29] = measured here: with cisplatin IC20, at 0.5 µM
# [30] = measured here: with cisplatin IC20, at 5 µM
# [31] = measured here: combination with BGB at IC20, at 0.5 µM
# [32] = measured here: combination with cisplatin at IC20, at 0.5 µM
# [33] = measured here: combo with BGB at IC20, at 0.5 µM
# [34] = measured here: combo with cisplatin at IC20, at 0.5 µM
# [35] = measured here: inhibition with BGB combination, at 0.05 µM
# [36] = measured here: inhibition with cisplatin combination, at 0.05 µM
# [37] = measured here: BGB combination, at 0.5 µM
# [38] = measured here: BGB combination, at 5 µM
# [39] = measured here: cisplatin combination, at 0.5 µM
# [40] = measured here: cisplatin combination, at 5 µM
# [41] = BGB combination, concentration series, at 5 µM
# [42] = cisplatin combination, concentration series, at 5 µM
# [43] = measured here: combo with BGB IC20, at 0.5 µM
# [44] = measured here: combo with cisplatin IC20, at 0.5 µM
# [45] = cisplatin combination, at 0.5 µM
# [46] = measured here: BGB IC40 combination 0.05 uM, at 0.05 µM
# [47] = measured here: BGB IC40 combination, at 0.05 µM
structure (smiles),measurement,setting,value
COc1nc(N)nc2c1ncn2[C@@H]1O[C@H](CO)[C@@H](O)[C@H]1O,inhibition,[1]; [16],4.72% (inactive)
same,inhibition,[1]; [17],15.5%
same,inhibition,[1]; [18],9.31%
same,inhibition,[1]; [19],-38.6%
same,inhibition,[1]; [20],58.9%
same,inhibition,[1]; [21],5.54%
same,inhibition,"[2]; BGB combo, at 5 µM",-39.7%
same,inhibition,[2]; at 0.5 µM,-10.9% (inactive)
same,inhibition,"[2]; cisplatin combo, at 5 µM",-30.3%
same,inhibition,[2]; [22],-0.293%
same,inhibition,[2]; [23],-13.5%
same,inhibition,"[2]; single agent, at 5 µM",-2.81%
same,inhibition,"[3]; BGB IC20 combo, at 0.005 µM",-28.6%
same,inhibition,"[3]; BGB IC40 combo, at 0.005 µM",-6.48%
same,inhibition,"[3]; BGB IC40 combo, at 0.05 µM",-21%
same,inhibition,[3]; at 0.5 µM,-21.1% (inactive)
same,inhibition,"[3]; cisplatin combo, at 0.05 µM",-25.3%
same,inhibition,"[3]; cisplatin combo, at 0.5 µM",-22.6%
same,inhibition,"[3]; cisplatin combo, at 5 µM",-28.5%
same,inhibition,[3]; [24],-19.6%
same,inhibition,[4]; at 0.5 µM,-13.7% (inactive)
same,inhibition,[4]; [19],-35.3%
same,inhibition,[4]; [25],-34.3%
same,inhibition,[4]; [26],-13.1%
same,inhibition,[5]; at 0.5 µM,-19.2% (inactive)
same,inhibition,[5]; [27],-19.6%
same,inhibition,[5]; [28],-25.8%
same,inhibition,[5]; [29],-42.1%
same,inhibition,[5]; [30],-37.2%
same,inhibition,"[5]; single agent, at 5 µM",-10.5%
same,inhibition,[6]; at 0.5 µM,-31.4% (inactive)
same,inhibition,[6]; [31],-18.4%
same,inhibition,[6]; [32],-84.8%
same,inhibition,[7]; at 0.5 µM,-9.1% (inactive)
same,inhibition,[7]; [33],-11%
same,inhibition,[7]; [34],-9.78%
same,inhibition,[8]; at 0.5 µM,-10.1% (inactive)
same,inhibition,[8]; [35],-8.96%
same,inhibition,[8]; [36],-25.3%
same,inhibition,[9]; at 0.5 µM,-9.84% (inactive)
same,inhibition,[9]; [25],-1.3%
same,inhibition,[9]; [26],9.04%
same,inhibition,[10]; at 0.5 µM,-1.85% (inactive)
same,inhibition,[10]; [37],1.63%
same,inhibition,[10]; [38],-10.7%
same,inhibition,[10]; [39],-1.11%
same,inhibition,[10]; [40],-9.18%
same,inhibition,[11]; [41],-2.42%
same,inhibition,[11]; at 0.5 µM,-5.52% (inactive)
same,inhibition,[11]; [42],1.78%
same,inhibition,[12]; at 0.5 µM,-6.61% (inactive)
same,inhibition,[12]; [43],-1.7%
same,inhibition,[12]; [44],-14.9%
same,inhibition,[13]; at 0.5 µM,7.93% (inactive)
same,inhibition,[13]; [45],-30.4%
same,inhibition,"[13]; cisplatin combination, at 5 µM",16.2%
same,inhibition,[13]; [46],42.2%
same,inhibition,"[13]; single agent, at 5 µM",-18%
same,inhibition,[14]; at 0.5 µM,-13.9% (inactive)
same,inhibition,"[14]; cisplatin combo, at 5 µM",-23.5%
same,inhibition,[14]; [47],-4.14%
same,inhibition,[14]; [25],-19%
same,inhibition,"[14]; single agent, at 5 µM",15.2%
same,inhibition,[15]; at 0.5 µM,-24.6% (inactive)
same,inhibition,[15]; [22],-20.2%
same,inhibition,[15]; [23],-28.8%
same,inhibition,"[15]; single agent, at 0.05 µM",-9.67%
same,inhibition,"[15]; single agent, at 5 µM",-66.7%
C[C@@H]1COCCN1c1cc(C2(S(C)(=O)=O)CC2)nc(-c2cccc3[nH]ccc23)n1,inhibition,[1]; [16],-25.8% (inactive)
same,inhibition,[1]; [17],7.6%
same,inhibition,[1]; [18],5.5%
same,inhibition,[1]; [19],-17.8%
same,inhibition,[1]; [20],-15.1%
same,inhibition,[1]; [21],49.8%
same,inhibition,"[2]; BGB combo, at 5 µM",86.9%
same,inhibition,[2]; at 0.5 µM,36.8% (inactive)
same,inhibition,"[2]; cisplatin combo, at 5 µM",93.4%
same,inhibition,[2]; [22],34.2%
same,inhibition,[2]; [23],50.8%
same,inhibition,"[2]; single agent, at 5 µM",94%
same,inhibition,"[3]; BGB IC20 combo, at 0.005 µM",23.5%
same,inhibition,"[3]; BGB IC40 combo, at 0.005 µM",27.9%
same,inhibition,"[3]; BGB IC40 combo, at 0.05 µM",49.2%
same,inhibition,[3]; at 0.5 µM,-13.7% (inactive)
same,inhibition,"[3]; cisplatin combo, at 0.05 µM",47.4%
same,inhibition,"[3]; cisplatin combo, at 0.5 µM",1.99%
same,inhibition,"[3]; cisplatin combo, at 5 µM",-26.9%
same,inhibition,[3]; [24],12.7%
same,inhibition,[4]; at 0.5 µM,10% (inactive)
same,inhibition,[4]; [19],-3.56%
same,inhibition,[4]; [25],20.8%
same,inhibition,[4]; [26],56.7%
same,inhibition,[5]; at 0.5 µM,20.9% (inactive)
same,inhibition,[5]; [27],21%
same,inhibition,[5]; [28],63.3%
same,inhibition,[5]; [29],29.2%
same,inhibition,[5]; [30],91.9%
same,inhibition,"[5]; single agent, at 5 µM",73.8%
same,inhibition,[6]; at 0.5 µM,20.1% (inactive)
same,inhibition,[6]; [31],11.9%
same,inhibition,[6]; [32],19.4%
same,inhibition,[7]; at 0.5 µM,38% (inactive)
same,inhibition,[7]; [33],11.4%
same,inhibition,[7]; [34],91.1%
same,inhibition,[8]; at 0.5 µM,63.9% (inactive)
same,inhibition,[8]; [35],6.56%
same,inhibition,[8]; [36],-6.75%
same,inhibition,[9]; at 0.5 µM,13.6% (inactive)
same,inhibition,[9]; [25],20.6%
same,inhibition,[9]; [26],51.4%
same,inhibition,[10]; at 0.5 µM,22.5% (inactive)
same,inhibition,[10]; [37],8.94%
same,inhibition,[10]; [38],45.1%
same,inhibition,[10]; [39],30.1%
same,inhibition,[10]; [40],85.8%
same,inhibition,[11]; [41],93.1%
same,inhibition,[11]; at 0.5 µM,65.4% (inactive)
same,inhibition,[11]; [42],117%
same,inhibition,[12]; at 0.5 µM,23.1% (inactive)
same,inhibition,[12]; [43],14.4%
same,inhibition,[12]; [44],30.8%
same,inhibition,[13]; at 0.5 µM,17% (inactive)
same,inhibition,[13]; [45],14.1%
same,inhibition,"[13]; cisplatin combination, at 5 µM",58%
same,inhibition,[13]; [46],-18.4%
same,inhibition,"[13]; single agent, at 5 µM",44.6%
same,inhibition,[14]; at 0.5 µM,25.2% (inactive)
same,inhibition,"[14]; cisplatin combo, at 5 µM",34.6%
same,inhibition,[14]; [47],-0.169%
same,inhibition,[14]; [25],44.8%
same,inhibition,"[14]; single agent, at 5 µM",51.4%
same,inhibition,[15]; at 0.5 µM,76.6% (inactive)
same,inhibition,[15]; [22],71%
same,inhibition,[15]; [23],79.1%
same,inhibition,"[15]; single agent, at 0.05 µM",21.8%
same,inhibition,"[15]; single agent, at 5 µM",97.9%
